Measured values from ChEMBL document CHEMBL3988442, “University of Dundee, Small-Polar-MMV Screening Library” (2021).
Screen size: about 48,000 compounds; about 13,000 (27%) showed an effect of 50% or more. This is one part of the list.

system: Wolbachia pipientis; assay: Anti-Wolbachia Cell-Based Screen; type: functional; design: scale not given: in the data most compounds retested in dose-response had high values; settings: 5 µM

SMILES | Percent Effect [%]
NC(=O)N1CCCC(C(=O)NCCc2nc(Cc3ccccc3)no2)C1 (stereo not given) | 5.914
CN(CCc1nc(-c2cccc(Cl)c2)no1)CCn1cccn1 | 14.68
COc1ccc(CN2CCCn3cnc(COCC4CC4)c3C2)cc1.O=C(O)C(F)(F)F | -1.756
CN(C)c1cccc(C(=O)NCC(O)c2cccs2)c1 (stereo not given) | -6.039
Cn1ccc(NC(=O)CN2C[C@H]3CC[C@@H]2CN(S(C)(=O)=O)C3)n1 | 4.015
CC(=O)N1CCC2(C1)c1ccccc1S(=O)(=O)N2CCC(C)C (stereo not given) | 83.1
CN(C)c1cc(C(=O)Nc2ccccc2C(=O)NC(C)(C)C)ccn1 | 0.03536
CCN(C)C[C@@H]1CN(S(=O)(=O)c2cccc(Cl)c2)C[C@@H]1CO | 13.86
Cc1cccc(NC(=O)N(CCC(F)(F)F)C[C@H](O)CO)c1 | -5.672
COCCn1cc2c(n1)C(CNCc1cccc(OC)c1)OCC2.O=C(O)C(F)(F)F (stereo not given) | 125
O=C(NCC1CC1)C1CCC2(CCN(C(=O)c3cccs3)CC2)O1 (stereo not given) | 94.19
CN1CCCC1CCn1ccnc1-c1ccc2ccccc2n1 (stereo not given) | -11.7
Cc1cc(F)ccc1NC(=O)Cn1cc(C(=O)O)ccc1=O | -9.145
COCCN1CC2(CCCN(c3ncnc4[nH]cnc34)C2)CCC1=O (stereo not given) | 2.898
Cc1nnc2n1CCN(Cc1c(Cl)ccc3cccnc13)C2 | -10.28
Cn1cnc2c1C(COCc1ccccc1)N(Cc1ccccn1)CC2.O=C(O)C(F)(F)F.O=C(O)C(F)(F)F (stereo not given) | 9.45
O=C1NCC2(CCCN(CCc3ccccc3)C2)Oc2ccccc21 (stereo not given) | -15.46
COc1c(C)cnc(CNC(=O)c2cc(C)nc3onc(C)c23)c1C | -1.817
CCN(c1ccc(C(=O)NCc2cc[nH]n2)cc1)C(C)C | -0.1162
CN(C)C(=O)CCCNC(=O)C(c1cccc(F)c1)N(C)C (stereo not given) | -9.864
CCc1ccc(CNC(=O)Nc2cc(C)on2)s1 | -14.37
Cc1ccc(C(=O)N2CC[C@H]3[C@H]2CCN3CC2CCOCC2)cc1F.O=C(O)C(F)(F)F | 1.153
CN(C)c1ccnc(N2CCC(NCCOc3ccccc3)CC2)n1 | -8.661
CCN1C[C@H]2C3(CCN(C(=O)NC(C)C)CC3)CC[C@@]2(C(=O)NC)C1.O=C(O)C(F)(F)F | -18.02
COCCN1CCc2ncc(CNc3cc(N(C)C)ncn3)n2CC1 | -5.126

SMILES | Percent Effect [%]
Cc1ccc2cccc(S(=O)(=O)N(C)CC3CCN(C)C3)c2n1 (stereo not given) | 116.7
O=C(O)c1cc(C2=CCCCC2)cc(S(=O)(=O)NCc2ccccn2)c1 | -10.69
CN(Cc1ccsc1)C(=O)Nc1cccc(N2CCOC2=O)c1 | 1.632
Cc1noc([C@@H]2C[C@H]3OCC[C@H]3N(CC3CCCC3)C2)n1.O=C(O)C(F)(F)F | -10.41
CN(C)c1nccc(C2CN(S(C)(=O)=O)C2)n1 | 62.66
Cc1nnc(CN2CCCC2c2cccc(Br)c2)o1 (stereo not given) | 20.93
Cc1sc2ncc(-c3ccnc(NC4CCN(C)CC4)n3)c(=O)n2c1C | 102.6
CC(=O)N1CCN(C(=O)NCc2ccccc2Cn2ccnc2)CC1 | -14.94
O=S(=O)(CC1CCCN1S(=O)(=O)c1cccnc1)c1ccccc1 (stereo not given) | 115.5
O=C(NCCc1cccnc1)C1CCCN(Cc2ccco2)C1 (stereo not given) | -20.69
CCc1nc2n(n1)CC(NCc1nc(Cc3ccccc3)no1)CC2 (stereo not given) | 105.9
COc1ccc(-c2noc([C@@H]3C[C@@H](O)CN3C3CCCCC3)n2)cc1 | -13.77
CCN1CCCC1CN(CCN(C)C)S(=O)(=O)c1ccc(C#N)cc1 (stereo not given) | 2.143
O=C(c1nc2c(s1)CCCN2CC1CC1)N1CCCC1 | 21.73
Cc1nc2c(C#N)cnn2c(C)c1CCC(=O)N(C)C1CC1 | -17.24
COc1ccc(-n2nc(C)c(C(C)=O)c2C)cc1CO | -7.291
O=C1CCC2(CCCN(c3ncc(F)cn3)CC2)N1Cc1ccccc1 (stereo not given) | -5.866
O=C(NC1CC1)c1nc(Cn2c(C(F)F)nc3ccccc32)no1 | 97.34
CN(C)CC(=O)N1Cc2nc(C(=O)NCc3ccncc3)oc2C1 | -11.57
c1cnn(CCNCCCOc2ccc3c(c2)OCO3)c1 | -9.966
Cn1cc(CCC(=O)N2CCN(Cc3ccncc3)CC2)cn1 | -1.736
OCC1(CC2CCCCO2)CCN(c2cnc3ccccc3n2)CC1 (stereo not given) | -13.06
Cc1nc(CN(C)C2CCCN(c3ccccc3)C2)no1 (stereo not given) | 85.51
COc1ccc(CN2CC[C@@H](N)[C@@H](OC)C2)cc1Cn1cncn1 | 18.6
COc1ccc2c(c1)s/c(=N\C(=O)CSCC(=O)Nc1nccs1)n2C | -4.566

SMILES | Percent Effect [%]
Cc1nn(CCO)cc1CN1CCCN(C2CCCC2)CC1 | 15.64
CCC(CO)NC(=O)Nc1cc(F)ccc1Br (stereo not given) | 7.156
Cc1nc(CNC(=O)N2CCCC(c3ncc[nH]3)C2)sc1C (stereo not given) | -13.73
Cc1nnc2n1CCN(CCS(=O)(=O)c1ccccc1)C2 | 0.264
O=C(c1ccc(CN2CCCC2)cc1)N1CCCC(n2cccn2)C1 (stereo not given) | 0.6704
CN(C)CCN(Cc1cccc(C(F)(F)F)c1)C(=O)c1cc[nH]n1 | 1.923
CCOc1cc(C(=O)NS(=O)(=O)c2cccc(C#N)c2)ccc1OC | 121
COCC(=O)N1CCC(c2cc(C(F)(F)F)n3ccnc3n2)CC1 | -3.76
CC(C)c1nc(CC(=O)N(C)Cc2ccc3c(c2)OCO3)cs1 | -4.138
Cc1cccc(CN2CCCCC2c2n[nH]cc2-c2cc(C)no2)c1.Cl (stereo not given) | 91.3
CCCc1cc(CNC2CCN(c3nc4ccccc4s3)CC2)on1 | 114.2
Cn1c(Cn2ncc(N3CCCC3)cc2=O)nc2ccccc21 | 114.5
Cc1nc(CN2CCC(N(C)Cc3nnc(C4CC4)n3C)C2)oc1C (stereo not given) | 102.1
CC(=O)Nc1nc(-c2ccc(C)c(C)c2)c[nH]1 | -24.79
CC(=O)Cn1nc(-c2ccccc2F)ccc1=O | 119.2
O=C(CC1CCc2ccccc21)NC1(C(=O)O)CCCC1 (stereo not given) | 9.016
Cc1ccc(N2CCN(C(=O)C3CN(C)C(=O)N3)CC2=O)cc1 (stereo not given) | 99.53
COc1cc(CNc2cnn(C)c2)cc2c1OCCO2 | -0.1017
CCc1cnc2c(c1NCc1ccc(OC)cc1)c(=O)n(C)c(=O)n2C | 121.6
CC(=O)N1CCOC[C@H](Oc2ccc(C(F)(F)F)cc2)C1 | -13.29
Cc1nnc(NC(=O)CN2CCCC(c3ccn[nH]3)C2)s1 (stereo not given) | 8.304
CCC(=O)N1CCC(c2nc(N3CCCCC3)ncc2S(C)(=O)=O)CC1 | 129
CN(C)C(=O)C1CN(c2ncccn2)CCN1C (stereo not given) | 84.43
CN(C)c1ccc(-c2nnc([C@H]3CCN(C4CCCCC4)C3)o2)cc1 | -10.19
O=C1NC2(CCN(C(=O)c3ccc(Cl)cc3)CC2)CC1c1ccccc1 (stereo not given) | 7.391

SMILES | Percent Effect [%]
O=C(Cc1ccc(F)cc1)NCC(O)(c1cccs1)C1CC1 (stereo not given) | -8.989
NC(=O)CN1CCC2(CC1)CC(=O)c1ccc3ccccc3c1O2 | 103.8
Cn1ccnc1CCNS(=O)(=O)Cc1cccc(C#N)c1 | 3.021
CSCCC(=O)NCc1cc2n(n1)CCN(C(=O)N(C)C)C2 | -0.4963
CC(C)c1cc(NCC2(N3CCOCC3)CCCCC2)ncn1 | -13.37
CCc1ncc2c(n1)CN(Cc1nc3c(F)cccc3[nH]1)CC2 | -2.409
CCN(C(=O)COC)C(c1cccnc1)c1ccc2c(c1)CCO2 (stereo not given) | 2.856
Cc1cc2n(n1)CC(CNCc1cnn(C)c1)CN2 (stereo not given) | -3.792
CNC(=O)[C@H]1CO[C@H]2CCN(c3ncc(F)cn3)C[C@H]2C1.O=C(O)C(F)(F)F | 80.41
O=C(Cc1cccs1)N1CCCC(CNS(=O)(=O)Cc2ccccc2)C1 (stereo not given) | -8.788
CCN1C(=O)CC(c2ccccc2)C12CCN(c1ncc(C)cn1)CC2 (stereo not given) | -13.83
Cl.Oc1cc(C2CCNCC2)nc(-c2ccsc2)n1 | 186.4
Cc1cc(CC(=O)NCC(O)COc2ccc(F)c(F)c2)no1 (stereo not given) | -5.317
CN(C)C(=O)[C@H]1C[C@@H]2CN(c3ncccn3)C[C@H]1O2 | 10.85
COc1cccc(OCC(=O)N2CCC3(CC2)[C@H](O)C[C@@H]3OC)c1 | 6.956
CCSc1ccc(C(=O)N2CCCC2C(=O)N2CCOCC2)cn1 (stereo not given) | 144.8
COCc1c(C(=O)N2CCCC(N(C)Cc3ccccc3)C2)noc1C (stereo not given) | 2.95
CCc1nc(NS(=O)(=O)c2cc(C)ccc2Br)no1 | -0.5408
CCCS(=O)(=O)N1CCC2(CC(C(=O)NCc3cccnc3)=NO2)C1 (stereo not given) | -9.91
CCCN(CC1COc2ccccc2O1)C(=O)CCN1C(=O)CCC1=O (stereo not given) | 23.62
CS(=O)(=O)N1CCC(NC(=O)COc2ccccc2Cl)CC1 | 111.5
CC(NC(=O)c1cc(N2CCNC2=O)ccc1F)c1ccc(F)cc1 (stereo not given) | -0.5858
Cc1ccsc1CN1CCn2c(COc3cccnc3)cnc2C1C.O=C(O)C(F)(F)F.O=C(O)C(F)(F)F (stereo not given) | 105.4
CC(C)CN1C[C@H]2N(c3ncccn3)CCC[C@@]2(C(=O)NCC2CC2)C1 | 98.73
O=C(NCCN1CCOCC1)c1cc(Cl)c2c(c1)OCCCO2 | 12.84
